Holding throughout (experiment): NCI-60 one-dose screen, 48 h (100 = growth as untreated, 0 = no growth, -100 = all killed)
Holding throughout (settings): 10 µM unless noted

Test [1] deals with DU-145 prostate.
Test [2] deals with K-562 leukemia.
The subject of test [3] is MALME-3M melanoma.
Test [4] concerns MDA-MB-231 breast.
Test [5] concerns RXF 393 renal.
The subject of test [6] is SF-268 CNS.
The test system of test [7] is SF-295 CNS.
The test system of test [8] is SF-539 CNS.
Test [9] deals with UACC-257 melanoma.
The subject of test [10] is M14 melanoma.
The subject of test [11] is HCT-15 colon.
In test [12] the test system is SNB-75 CNS.
For test [13], the system named is SNB-19 CNS.
The test system of test [14] is U251 CNS.
For test [15], the system named is PC-3 prostate.
Test [16] has as its system SK-MEL-5 melanoma.
Test [17] deals with UACC-62 melanoma.
The subject of test [18] is LOX IMVI melanoma.
Test [19] concerns SK-MEL-28 melanoma.
Test [20] concerns HT29 colon.

In PubChem BioAssay (NCI) one finds growth data, which are given here for eight molecules.

About 83,000 compounds went through this panel and 20% of them were active in at least one assay; those are over-represented in the sample as a whole.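 Note: values are percent growth. 100 is the growth of untreated cells, values between 100 and 0 indicate rising inhibition; between -100 and 0 indicates cell death.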 Unmarked numbers belong to inactive results. The source made the active and inactive calls. The calls were made as follows: active = growth percent below 10; inactive = the rest.

Take `CS(=O)(=O)c1ccc(-c2[nH]c3ccc(F)cc3c2/C=N/O)cc1`: the growth in test [1] is 97.2%; in test [2] it was 89.4%; in test [3], 105%; in [4], 89.2%; in test [5], 104%; in [6], 93%. In addition, the growth in test [7] was 100%; in test [8], 88.8%; in test [9] it was 86.7%; in [10], 96.6%; in test [11], 98.4%; in [12] it was 69.2%. Moreover, the growth in test [13] was 103%; in test [14], 91.2%; in test [15], 79.4%; in test [16], 103%; in [17] it was 91.2%; in test [18], 95.3%. The growth in test [19] is 108%.

Consider `CC(=O)C(C(C)=O)c1nc2sc3cc(Cl)ccc3n2c(=N)c1C#N`, for which the growth was 97.4% in [1]; 85.2% in test [2]; 95.2% in [3]; 51.9% in test [4]; 109% in [5]; 77.7% in [6]. Moreover, the growth in test [7] was 98.4%; in [8], 95.5%; in test [9], 108%; in test [10], 97.2%; in test [11], 94.2%; in [12] it was 41.2%. The growth in test [13] is 78.8%; in test [14], 82.3%; in [15] it was 65.2%; in test [16], 74.6%; in test [17], 61.6%; in test [18], 79.7%. In addition, the growth in test [19] was 103%.

As to `C#CC[C@H](N)C(=O)O`, the growth was 104% [20 µM] in [1]; 96.8% [20 µM] in test [2]; 97% [20 µM] in test [3]; 99.1% [20 µM] in [4]; 114% [20 µM] in [5]; 99.8% [20 µM] in test [6]. For the same molecule, the growth in [7] was 102% [20 µM]; in [8] it was 96% [20 µM]; in test [9] it was 101% [20 µM]; in test [10], 100% [20 µM]; in [11], 100% [20 µM]; in test [12] it was 68% [20 µM]. The growth in [13] was 93.1% [20 µM]; in test [14], 100% [20 µM]; in [15], 102% [20 µM]; in test [16], 102% [20 µM]; in [17], 95.4% [20 µM]; in test [19], 110% [20 µM].

On to `O=C(NCc1cccnc1)c1cc(-c2csc3c(=O)cc(N4CCOCC4)oc23)cc2c1OCCO2`, for which the growth is 70% in test [1]; 24.8% in [2]; 47.9% in test [3]; 21.5% in test [4]; 40.6% in test [5]; 53% in [6]. For the same molecule, the growth in test [7] was 30%; in test [8], 10.6%; in [9] it was 47%; in test [10], 43.4%; in [11], 66.5%; in test [12], -9.26% (active). Moreover, the growth in test [13] was 47.5%; in test [14], 51.8%; in [15] it was 38.6%; in test [16], 39.6%; in test [17], 12.2%; in test [19], 49%.

`CCN(CC)CCNc1ccc(C)c2sc3cc(C)ccc3c(=O)c12`: the growth in test [1] was 67%; in [2], -19.6% (active); in test [3], 72.5%; in test [4], 19.4%; in [5] it was 59.1%; in test [6] it was 59.1%. For the same molecule, the growth was 72.9% in [7]; 76.3% in test [8]; 65.5% in test [9]; -46.2% (active) in test [10]; 21.2% in test [11]; 67.2% in [12]. Moreover, the growth in [13] is 57.6%; in test [14], 45.5%; in test [15], 41%; in test [16], 21.9%; in test [17] it was -15.2% (active); in test [18], 28.4%. Moreover, the growth in [19] was 74.5%.

Consider `COc1ccc(N=c2nc3sc4cc(Cl)ccc4n3c(N)c2C#N)cc1`, for which the growth in test [1] is 105%; in test [2], 98.9%; in [3], 77.4%; in [4] it was 76.4%; in test [5], 52%; in test [6] it was 60.1%. Further, the growth in test [7] is -3.63% (active); in [8], 103%; in [9], 61.6%; in test [10] it was 70.6%; in [11], 99.5%; in [12], 36.9%. The growth was 82% in [13]; 79% in test [14]; 58.5% in test [15]; 14.9% in test [16]; 69.3% in [17]; 83% in test [18]. In [19], the growth was 45.8%.

For `O=S(=O)(Cc1ccccc1)c1nc2ccccc2s1`, the growth in test [1] is 86.7%; in [2], 13.5%; in [3] it was 73.6%; in test [4], 85.1%; in test [5], 109%; in test [6], 79%. The growth is 109% in test [7]; 92% in test [8]; 78.7% in test [9]; 18.3% in [10]; 33.3% in test [11]; 90% in test [12]. Besides, the growth in [13] is 97.1%; in test [14], 92.1%; in test [15], 79.5%; in test [16] it was 67.4%; in [17], 71.1%; in test [18] it was 10.8%. Moreover, the growth in test [19] was 93.8%.

With `CC1=NN(c2cccc(Cl)c2)C(=O)/C1=C\c1cn(CC(O)CN2CCCCC2)c2ccccc12` (stereo not given), the growth in test [1] is 96.7%; in [2], 28.9%; in test [3] it was 32.9%; in test [4], 41.4%; in [5], 67.1%; in test [6] it was 72.6%. For the same molecule, the growth in [7] was 62.4%; in [8], 96.1%; in test [9], -82.1% (active); in test [11] it was 36.8%; in test [20], -57.3% (active); in [12] it was 87.2%. The growth is 84.2% in test [13]; 36.5% in [14]; 62.3% in test [15]; 55.5% in test [16]; -47.4% (active) in test [17]; 11% in test [18]. The growth in [19] is -28.1% (active).
